Where “and” joins values, the source holds several entries; their conditions need not be identical. Equal entries are not always repeated. Results filed as inconclusive are left out. More than one record can exist for a structure, and the calls need not agree. Calls of active or inactive are those of the source. How the source made its calls, unless noted: active means hit-call score of the fitted dose curve at least 0.9, where 1 is the maximum; inactive means score below 0.9.

The results in this text go back to PubChem BioAssay (EPA / NIEHS).

Read-out in experiment [1]: Interleukin-8 (IL8), CXCL8 (gene 3576)
As to the kind of experiment: BSK_3C_IL8: BioMAP Diversity Plus: 3C Assay for Interleukin-8 (IL8) Biomarker Activity (AID 2283020). As to conditions: primary human endothelial cells (HUVEC); actives raise or lower the signal. In a few lines:
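ELISA read-out of IL-8 from human umbilical vein endothelium, measured 24 h after chemical dosing. Activity is expressed relative to DMSO negative control, with both increases and decreases fitted.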

Read-out in experiment [2]: Monokine induced gamma interferon (MIG), CXCL9 (gene 4283)
Put plainly: BSK_3C_MIG: BioMAP Diversity Plus: 3C Assay for Monokine induced gamma interferon (MIG) Biomarker Activity (AID 2283021).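 On AC50: MIG protein level measured by immunoassay in the treated endothelial cultures.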 As to conditions: primary human endothelial cells (HUVEC); actives raise or lower the signal. In a few lines:
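Read-out is ELISA detection of MIG on human umbilical vein endothelial cells, taken 24 h after dosing. Gain or loss of signal was scored relative to DMSO controls using bidirectional curve fitting.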

Experiment [3] concerns the target human Vitamin D Receptor (VDR), VDR (gene 7421) (UniProt P11473). Put plainly: ATG_VDR_TRANS: Attagene TRANS-FACTORIAL HepG2 Assay for human Vitamin D Receptor (VDR) (AID 2283022; active means hit-call score of the fitted dose curve at least 0.9, where 1 is the maximum). A digest of the protocol: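 HepG2 cells were transiently transfected with GAL4-UAS reporter units and a chimeric VDR-Gal4 construct, then dosed for 24 hours. Reporter mRNA was quantified by RT-PCR, fluorescent labeling, HpaI digestion and capillary electrophoresis; gain of signal analysed vs DMSO.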

Experiment [4] can be described thus: BSK_3C_SRB: Viability Assessment in the BioMAP Diversity Plus: 3C Assay (AID 2283023).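 Further: fitted both ways against DMSO so a hit may be signal rise or drop.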 As to conditions: primary human endothelial cells (HUVEC). A digest of the protocol: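 Human umbilical vein endothelial cells in the 3C system, treated 24 h. Total protein measured by 0.1% sulforhodamine B staining after 10% TCA fixation, read at 560 nm; bidirectional fit versus DMSO.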

Read-out in experiment [5]: Matrix Metallopeptidase 1 (MMP1), MMP1 (gene 4312)
As to the kind of experiment: BSK_BE3C_MMP1: BioMAP Diversity Plus: BE3C Assay for Matrix Metallopeptidase 1 (MMP1) Biomarker Activity (AID 2283024). As to conditions: primary human bronchial epithelial cells; actives raise or lower the signal. A digest of the protocol: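 Human bronchial epithelial cells (BE3C system) exposed to compound for 24 h; MMP1 then quantified by ELISA. Activity was fitted in both directions relative to DMSO.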

Read-out in experiment [6]: Pselectin, SELP (gene 6403)
As to the kind of experiment: BSK_4H_Pselectin: BioMAP Diversity Plus: 4H Assay for Pselectin Biomarker Activity (AID 2283026). As to conditions: primary human endothelial cells (HUVEC); actives raise or lower the signal. In a few lines: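 ELISA read-out of P-selectin on human umbilical vein endothelium after 24 h of dosing. Values derive from bidirectional fitting relative to DMSO. Parallel SRB protein staining flagged overt cytotoxicity.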

Experiment [7] in a line: BSK_4H_SRB: Viability Assessment in the BioMAP Diversity Plus: 4H Assay (AID 2283027).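 Further: cells exposed to compound for 24 h before staining.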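 On AC50: curves fitted both ways versus DMSO so AC50 may be loss or gain.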 As to conditions: primary human endothelial cells (HUVEC). In a few lines: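 Human umbilical vein endothelial cells, 24 h after chemical dosing; total protein measured by 0.1% sulforhodamine B staining after 10% TCA fixation, read at 560 nm. Bidirectional fitting against DMSO.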
Experiment [8] in a line: BSK_BE3C_SRB: Viability Assessment in the BioMAP Diversity Plus: BE3C Assay (AID 2283028).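 On AC50: fitted both ways so AC50 may mark signal gain or loss versus DMSO.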 As to conditions: primary human bronchial epithelial cells. A digest of the protocol:
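Human bronchial epithelial primary cells in confluent culture, 24 h after chemical dosing; total protein by 0.1% SRB staining after 10% TCA fixation, read at 560 nm. Bidirectional fitting versus DMSO baseline.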

Read-out in experiment [9]: Thrombomodulin, THBD (gene 7056)
As to the kind of experiment: BSK_3C_Thrombomodulin: BioMAP Diversity Plus: 3C Assay for Thrombomodulin Biomarker Activity (AID 2283029). As to conditions: primary human endothelial cells (HUVEC); actives raise or lower the signal. A digest of the protocol:
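Read-out is ELISA of thrombomodulin on human umbilical vein endothelium 24 h after chemical dosing. Gain or loss of signal is scored relative to DMSO. Overt cytotoxicity is checked in parallel cultures by sulforhodamine B staining.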

Read-out in experiment [10]: Urokinase-type plasminogen activator receptor (uPAR), PLAUR (gene 5329)
As to the kind of experiment: BSK_4H_uPAR: BioMAP Diversity Plus: 4H Assay for Urokinase-type plasminogen activator receptor (uPAR) Biomarker Activity (AID 2283030). As to conditions: primary human endothelial cells (HUVEC); actives raise or lower the signal. A digest of the protocol:
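Human umbilical vein endothelial cells in the 4H system, 24 h after chemical dosing. Cell-surface uPAR measured by ELISA, fitted in both directions versus DMSO; cytotoxicity checked by SRB total protein in parallel cultures.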

Read-out in experiment [11]: Vascular endothelial growth factor receptor 2 (Homo sapiens) (UniProt P35968)
Put plainly: BSK_4H_VEGFRII: BioMAP Diversity Plus: 4H Assay for Vascular endothelial growth factor receptor 2 (VEGFR2) Biomarker Activity (AID 2283031). As to conditions: primary human endothelial cells (HUVEC); actives raise or lower the signal. In a few lines:
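Primary human umbilical vein endothelial cells (4H system), 24 h exposure; cell-surface VEGFR2 measured by ELISA. Bidirectional fitting versus DMSO; cytotoxicity checked in parallel by SRB total-protein staining.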

Read-out in experiment [12]: Human Leukocyte Antigen - DR isotype (HLADR), HLA-DRA (gene 3122)
As to the kind of experiment: BSK_BE3C_HLADR: BioMAP Diversity Plus: BE3C Assay for Human Leukocyte Antigen - DR isotype (HLADR) Biomarker Activity (AID 2283032). As to conditions: primary human bronchial epithelial cells; actives raise or lower the signal. A digest of the protocol: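 ELISA read-out of HLA-DR on human lung bronchial epithelial primary cells, measured 24 h post-dosing. Both increases and decreases were scored relative to DMSO vehicle.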

Read-out in experiment [13]: Vascular cell adhesion molecule 1 (VCAM1), VCAM1 (gene 7412)
Put plainly: BSK_4H_VCAM1: BioMAP Diversity Plus: 4H Assay for Vascular cell adhesion molecule 1 (VCAM1) Biomarker Activity (AID 2283033).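 On outcome: cell-surface VCAM-1 protein measured by ELISA.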 As to conditions: primary human endothelial cells (HUVEC); actives raise or lower the signal. A digest of the protocol:
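ELISA read-out of VCAM-1 on human umbilical vein endothelium 24 hours after chemical dosing; gain or loss of signal was fitted relative to DMSO, with sulforhodamine B staining of parallel cultures flagging overt cytotoxicity.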

Read-out in experiment [14]: Interferon-gamma inducible Protein 10 (IP10), CXCL10 (gene 3627)
Put plainly: BSK_BE3C_IP10: BioMAP Diversity Plus: BE3C Assay for Interferon-gamma inducible Protein 10 (IP10) Biomarker Activity (AID 2283034). As to conditions: primary human bronchial epithelial cells; actives raise or lower the signal. In a few lines: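 Chemical is dosed onto human lung bronchial epithelial primary cells, cultures are incubated 24 h, and IP-10 is then quantified by ELISA. Gain or loss of signal is fitted in both directions relative to DMSO.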

Read-out in experiment [15]: Monokine induced gamma interferon (MIG), CXCL9 (gene 4283)
As to the kind of experiment: BSK_BE3C_MIG: BioMAP Diversity Plus: BE3C Assay for Monokine induced gamma interferon (MIG) Biomarker Activity (AID 2283035).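 On outcome: MIG protein measured by ELISA in BE3C cultures after 24 h of dosing.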 As to conditions: primary human bronchial epithelial cells; actives raise or lower the signal. In a few lines:
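Primary human bronchial epithelial cells treated for 24 h; MIG levels measured by ELISA, fitted bidirectionally versus DMSO. Parallel SRB total-protein staining assessed cytotoxicity.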

Read-out in experiment [16]: Plasminogen activator inhibitor-1 (PAI1), SERPINE1 (gene 5054)
Put plainly: BSK_BE3C_PAI1: BioMAP Diversity Plus: BE3C Assay for Plasminogen activator inhibitor-1 (PAI1) Biomarker Activity (AID 2283037). As to conditions: primary human bronchial epithelial cells; actives raise or lower the signal. In a few lines: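 Primary human lung bronchial epithelial cells; chemical dosing; 24 h; PAI-1 measured by ELISA; bidirectional fit referenced to DMSO as negative control.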

Read-out in experiment [17]: urokinase plasminogen activator (uPA), PLAU (gene 5328)
As to the kind of experiment: BSK_BE3C_uPA: BioMAP Diversity Plus: BE3C Assay for urokinase plasminogen activator (uPA) Biomarker Activity (AID 2283038).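 Further: uPA protein level quantified by ELISA in cell cultures; uPA read one day after compound addition.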 As to conditions: primary human bronchial epithelial cells; actives raise or lower the signal. In a few lines:
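Primary human bronchial epithelial cells, uPA measured by ELISA 24 h after dosing. Bidirectional change relative to DMSO; cytotoxicity checked in parallel cultures by sulforhodamine B total-protein staining.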

Read-out in experiment [18]: Urokinase-type plasminogen activator receptor (uPAR), PLAUR (gene 5329)
As to the kind of experiment: BSK_BE3C_uPAR: BioMAP Diversity Plus: BE3C Assay for Urokinase-type plasminogen activator receptor (uPAR) Biomarker Activity (AID 2283039).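 Further: cells exposed to compound for one day before measurement.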 As to conditions: primary human bronchial epithelial cells; actives raise or lower the signal. A digest of the protocol: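 Human bronchial epithelial primary cells; chemical exposure 24 h; uPAR by ELISA; bidirectional fit vs DMSO control.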

Sequence of human Vitamin D Receptor (VDR), VDR (gene 7421) (P11473 whole entry, looked up, the tested form may be a part): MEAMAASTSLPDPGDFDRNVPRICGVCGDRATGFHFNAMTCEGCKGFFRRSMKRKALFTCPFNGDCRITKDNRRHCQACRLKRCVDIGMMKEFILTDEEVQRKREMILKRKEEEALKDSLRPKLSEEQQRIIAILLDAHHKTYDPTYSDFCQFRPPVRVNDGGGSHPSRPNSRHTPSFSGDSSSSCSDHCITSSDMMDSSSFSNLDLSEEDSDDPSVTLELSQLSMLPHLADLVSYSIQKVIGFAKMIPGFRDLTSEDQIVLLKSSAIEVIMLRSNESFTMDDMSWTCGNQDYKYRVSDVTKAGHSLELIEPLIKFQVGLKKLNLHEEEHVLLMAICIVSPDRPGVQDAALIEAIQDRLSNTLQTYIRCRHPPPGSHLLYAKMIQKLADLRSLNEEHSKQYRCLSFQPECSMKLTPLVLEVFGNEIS

In general, AC50 refers to the concentration giving half of the maximal activity seen. As to `O=C(O)C(F)(F)C(F)(F)C(F)(F)C(F)(F)C(F)(F)C(F)(F)C(F)(F)C(F)(F)Cl`, the half-maximal activity concentration (AC50) in experiment [1] was 45.1 µM (active); in experiment [2] it was 55.1 µM (active); in [4], 52.5 µM (active) and 45.1 µM (active); in experiment [5] it was 7.12 µM (active) and 55.3 µM (active); in experiment [7], 49.7 µM (active) and 52.2 µM (active); in [8], 41.3 µM (active) and 29.4 µM (active). The half-maximal activity concentration (AC50) in experiment [9] is 48.5 µM (active) and 45.4 µM (active); in experiment [12] it was 18.2 µM (active) and 17.6 µM (active); in experiment [13], 56.8 µM (active); in [14], 18.3 µM (active) and 17.9 µM (active); in experiment [15], 46.6 µM (active) and 46.5 µM (active); in [16], 18 µM (active) and 12.2 µM (active). The result in experiment [1], in experiment [2], in experiment [3], in experiment [6], in [10] and in experiment [11] was inactive. The result in experiment [13] was inactive.

With `FC(F)(F)C(F)(F)C(F)(F)C(F)(F)CCI`, the outcome in experiment [1], in [2], in [3], in [4], in experiment [5] and in [6] was inactive. Further, the outcome in experiment [7], in [8], in experiment [10], in experiment [11], in [12] and in [13] was inactive. The result in experiment [15], in [16], in experiment [17] and in experiment [18] was inactive. Besides, the half-maximal activity concentration (AC50) in experiment [5] is 30 µM (active).

Turning to `CCCCC(CC)COP(=O)(O)OCC(CC)CCCC` (configuration not stated), the result in experiment [1], in experiment [2], in experiment [3], in experiment [4], in experiment [5] and in experiment [6] was inactive. The outcome in [7], in [8], in experiment [9], in experiment [10], in [11] and in experiment [13] was inactive. In addition, the AC50 was 27.7 µM (active) in [4]; 29.3 µM (active) and 31.6 µM (active) in experiment [12]; 32.8 µM (active) and 29.5 µM (active) in [15]; 16.2 µM (active) and 20 µM (active) in [16].
